Out of some 280,000 compounds screened, about 100 (0.036%) were called active. Another 11% or so got no clear call; they are omitted. Only a selection was taken, and actives are over-represented in it overall. A number with no mark means an inactive call. The call rests on the fitted dose curve; in most records, active means well fitted inhibition curve with a large enough effect in the signal ratio, with a control signal flat (not every such curve was filed as active); inconclusive means small, poorly fitted or top-dose-only effect, or effect the other way, or a change in a side signal; inactive means no such curve, though single readings can be large or run the other way; the % refers to the signal ratio.
What follows are compounds tested against Muscleblind-like protein 1 (Homo sapiens) (UniProt Q9NR56) (assay: qHTS Assay for Inhibitors of MBNL1-poly(CUG) RNA binding). Conditions: TR-FRET MBNL1-His/biotin-(CUG)12 binding, 665/545 ratio; series mostly up to 57.5 µM; activity change, negative = inhibition: at the top concentration.
Muscleblind-like protein 1 (Homo sapiens), sequence (Q9NR56 whole entry, looked up): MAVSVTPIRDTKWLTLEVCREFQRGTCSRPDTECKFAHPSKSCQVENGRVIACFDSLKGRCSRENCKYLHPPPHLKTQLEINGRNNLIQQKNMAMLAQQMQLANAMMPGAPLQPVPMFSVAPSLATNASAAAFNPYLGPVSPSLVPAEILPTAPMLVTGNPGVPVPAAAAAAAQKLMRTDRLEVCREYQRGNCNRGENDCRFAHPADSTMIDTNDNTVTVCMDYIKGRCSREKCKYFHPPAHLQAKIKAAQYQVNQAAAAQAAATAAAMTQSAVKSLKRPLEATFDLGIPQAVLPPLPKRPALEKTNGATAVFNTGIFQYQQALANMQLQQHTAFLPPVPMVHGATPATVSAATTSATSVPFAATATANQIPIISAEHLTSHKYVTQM
Source text: NIH Chemical Genomics Center [NCGC] NIH Molecular Libraries Probe Production Centers Network [MLPCN] MLPCN Grant: R03 MH087421-01 Assay Submitter (PI): Charles Thornton NCGC Assay Overview: Expanded CTG repeats in the 3' untranslated region of the DM protein kinase (DMPK) gene causes type I myotonic dystrophy (DM1). DM1 is a multi-systemic disease with a prevalence of 1/7000. Clinical features include myotonia, progressive muscle weakness and wasting, cardiac arrhythmia, insulin resistance, hypersomnolence, cataracts, and other symptoms. The pathogenic effect of expanded CTG repeats stems from deleterious effects of the mutant transcript. CUGexp mRNA accumulates in nuclear foci and sequesters proteins of the muscleblind family, of which MBNL1 is the most common family member in skeletal muscles. The binding interaction between MBNL1 and CUGexp tracts leads to deregulation of alternative splicing and is therefore a key molecular step in the pathogenesis of DM1. To target this binding interaction, we optimized a protein-RNA binding assay in 1536-well format for identification of small molecule inhibitors of biotinylated (CUG)12 and his-tagged MBNL1 binding. Protein-RNA complex of MBNL1-His and Biotin-(CUG)12 captures the detection reagents terbium-labeled anti-His antibody and streptavidin conjugated XL665. This brings the terbium label within close proximity to XL665 to allow time-resolved fluorescence resonance energy transfer (TR-FRET). Inhibitors of MBNL1-(CUG)12 binding will disrupt TR-FRET.
NCGC Assay Protocol Summary: This is a TR-FRET binding assay with MBNL1-His and Biotin-(CUG)12 RNA. The assay uses a ratiometric measurement. In the presence of MBNL1-(CUG)12 complex, the excitation energy is transferred to the XL665 acceptor label, causing emission at 665nm, while the 545nm donor signal […]. Data were normalized to the controls for basal activity (buffer only) and 100% activity (with MBNL1-(CUG)12). […] The final titration was 92 nM to 58 uM. (3) Add 1 ul of terbium labeled anti-His antibody (0.055 ng/ul final concentration) (4) Add 1 ul of streptavidin-XL665 (5 nM final concentration) (5) Incubate 60 min at room temperature (6) Detect the assay plate in a EnVision plate reader (PerkinElmer) with Ex=340 nm, Em1=665 nm and Em2=545 nm. Keywords: mytonic dystrophy type I, DM1, muscleblind like 1, MBNL1, CUG expansion, protein-RNA binding inhibitor, high throughput screening, MLSMR, MLSCN, NIH Roadmap, qHTS and NCGC
In the case of `COc1ccc(N2CCN(C(=O)[C@@H](NC(=O)c3cc(OC)cc(OC)c3)C(C)C)CC2)cc1`, the “activity change, negative = inhibition” value is reported as 2.58%.
In the case of `CCCCCN(C(=O)CCC(=O)OCC(=O)NCc1ccc(OC)cc1)c1c(N)n(CCCC)c(=O)[nH]c1=O`, the “activity change, negative = inhibition” value is reported as -3.21%.
For `CCc1ccc(C(CNc2nc(C(F)(F)F)nc3ccccc23)N(C)C)cc1` (stereo not given), the “activity change, negative = inhibition” value was -3.64%.
In the case of `COc1ccccc1N1CCN(S(=O)(=O)CCNC(=O)c2ccc(OC(C)C)cc2)CC1`, the “activity change, negative = inhibition” value is reported as 1.83%.
In the case of `CCOc1ccc(NC(=O)C(C)N2C(=O)c3ccccc3C2=O)cc1` (stereo not given), the “activity change, negative = inhibition” value is reported as 1.24%.
With `CC(=O)N1CCOc2ccc(S(=O)(=O)N3CCN(c4cccc(C(F)(F)F)c4)CC3)cc21` the “activity change, negative = inhibition” value was -1.07%.
In the case of `CC1CCN(C(=S)NC(=O)c2ccccc2Br)CC1`, the “activity change, negative = inhibition” value is reported as -1.98%.
In the case of `COc1cc(C(=O)NCc2ccncc2)cc(Br)c1OCc1ccccc1`, the “activity change, negative = inhibition” value is reported as 3.45%.
For `C=CCNc1nc(N)c([N+](=O)[O-])c(NC2CCCCC2)n1`, the “activity change, negative = inhibition” value was -5.63%.
`O=C(Nc1ccccc1N1CCCC1)c1ccc2ccccc2c1` was tested, and the “activity change, negative = inhibition” value was 9.01%.
With `O=C(NCCCO)c1cc2c([nH]c3ccccc32)c(-c2ccc(F)cc2)n1` the “activity change, negative = inhibition” value was -3.77%.
In the case of `CC(=O)c1ccc(N2CCN(C(=O)C3CCN(S(=O)(=O)c4ccc5c(c4)CC(C)N5C(=O)C4CC4)CC3)CC2)cc1` (stereo not given), the “activity change, negative = inhibition” value is reported as 119%.
For `COc1ccc2c3c(c(=O)oc2c1)C1O[C@](CCCCN2C(=O)c4ccccc4C2=O)(Cc2c1ccc1ccccc21)O3`, the activity change, negative = inhibition was -13% [at 11.5 µM].
In the case of `CCOCCCn1c(SCC(=O)Nc2cc(OC)ccc2OC)nc2ccccc2c1=O`, the “activity change, negative = inhibition” value is reported as 0.658%.
In the case of `CCc1ccc(/C=N/NC(=O)c2nnn(-c3nonc3N)c2CN2CCc3ccccc32)cc1`, the “activity change, negative = inhibition” value is reported as 1.76%.
With `CCC(CC)c1nnc(NC(=O)C2CCN(C(=O)c3ccco3)CC2)s1` the “activity change, negative = inhibition” value was -6.3%.
For `COc1cccc(CN(C)CC(O)COC(c2ccccc2)c2ccccc2C)c1` (stereo not given), the “activity change, negative = inhibition” value was -1.85%.
For `COc1cc(Nc2nc3ccc(Cl)cc3n3cnnc23)cc(OC)c1OC`, the “activity change, negative = inhibition” value was -3.17%.
For `COc1ccc(CN(C)C(=O)c2cc(-c3ccc(C)cc3C)nc3ccccc23)c(OC)c1OC`, the “activity change, negative = inhibition” value was -0.265%.
With `CC(C)c1ccc(S(=O)(=O)N2CCN(C(=O)c3ccc(N4CCCC4)c([N+](=O)[O-])c3)CC2)cc1` the “activity change, negative = inhibition” value was -3.33%.
In the case of `CN(CC1CCCO1)S(=O)(=O)c1ccc(C(=O)Nc2ccc(F)cc2)cc1` (stereo not given), the “activity change, negative = inhibition” value is reported as -7.38%.
For `COc1ccc(NC(=S)NCCNC(C)=O)cc1`, the “activity change, negative = inhibition” value was -8.99%.
In the case of `C[C@H]1[C@H]2c3nc4ccccc4n3C[C@H]1ON2C1CCCCC1`, the “activity change, negative = inhibition” value is reported as -0.651%.
`Cc1cc(Cl)ccc1OCCCC(=O)Nc1cccc(-n2cnnn2)c1` was tested, and the “activity change, negative = inhibition” value was -0.924%.
For `CC1CN(C(=S)Nc2ccccc2F)CC(C)O1` (stereo not given), the “activity change, negative = inhibition” value was 5%.
`Cc1cc(Cl)ccc1C(=O)C1CCCN(C(=O)c2nonc2C)C1` (stereo not given) was tested, and the “activity change, negative = inhibition” value was 0.612%.
In the case of `CC1(C(=O)NNC(=S)NCC2CCCO2)CC1(Cl)Cl` (stereo not given), the “activity change, negative = inhibition” value is reported as 3.47%.
In the case of `Cc1ccccc1C(=O)N1CCN(c2ccc(NC(=O)c3cccs3)cc2)CC1`, the “activity change, negative = inhibition” value is reported as -3.93%.
`COc1ccc(Cc2n[nH]c(=S)n2NC(=O)Nc2ccc(C)cc2)cc1` was tested, and the Potency was 25.1 µM (active).
For `COc1cccc(NC(=O)C2CCCN(c3ncnc4c3nc3n4CCCCC3)C2)c1` (stereo not given), the “activity change, negative = inhibition” value was -5.89%.
For `CCC(C)[C@H](NC(=O)N1CCn2c1nc1ccccc12)C(=O)NCc1ccc(OC)cc1` (stereo not given in full), the “activity change, negative = inhibition” value was -2.53%.
`COc1ccc(C(=O)CC(=O)C(=O)Nc2cc([N+](=O)[O-])ccc2OC)cc1` was tested, and the “activity change, negative = inhibition” value was 0.59%.
For `C/C(=N\NC(=O)c1ccoc1C)c1ccccc1O`, the “activity change, negative = inhibition” value was -2.77%.
For `O=S(=O)(c1cccc(Cn2nnc(-c3ccc(F)cc3)n2)c1)N1CCOCC1`, the “activity change, negative = inhibition” value was -3.65%.
In the case of `COc1ccc(CC(=O)N/N=C/c2cc([N+](=O)[O-])cc(Br)c2O)cc1`, the “activity change, negative = inhibition” value is reported as -0.176%.
For `COc1cccc(C(=O)N/N=C(\C)c2cccc(NC(=O)c3ccc(F)cc3)c2)c1OC`, the “activity change, negative = inhibition” value was -0.886%.
With `Cc1cc(C)c(NC(=O)CN2CCCCCC2)c(C)c1` the “activity change, negative = inhibition” value was -20.5%.
With `COc1ccc(CCNCc2c(-c3ccccc3)n(C)c3ccccc23)cc1` the “activity change, negative = inhibition” value was -10.3%.
For `CC(=O)N1c2ccc(S(=O)(=O)NCCC(=O)N(C)C3CCCCC3)cc2CC1C` (stereo not given), the “activity change, negative = inhibition” value was -7.41%.
`Cc1ccc(OCC(=O)Nc2ccc(C(=O)O)cc2NC(=O)COc2ccc(C)c(C)c2)cc1C` was tested, and the “activity change, negative = inhibition” value was 6.17%.
`O=C(CNc1cccc(S(=O)(=O)N2CCCCC2)c1)Nc1ccccc1F` was tested, and the “activity change, negative = inhibition” value was -2.44%.
`CCOCCCNc1nc(-c2ccccc2)nc2ccccc12` was tested, and the “activity change, negative = inhibition” value was -0.21%.
In the case of `CCC(=O)c1cn(CCOc2ccccc2OC)c2ccccc12`, the “activity change, negative = inhibition” value is reported as 2.83%.
In the case of `COc1cccc(NC(=O)Cn2cnc3sc(C)c(S(=O)(=O)N4CCN(C)CC4)c3c2=O)c1`, the Potency is reported as 31.6 µM (active).
For `CCOc1ccc(NC(=O)CN2CCN(CC(=O)Nc3ccc(OC)cc3)CC2)cc1`, the “activity change, negative = inhibition” value was -6.49%.
With `COc1ccc(N2CCN(S(=O)(=O)CCNC(=O)C34CC5CC(CC(C5)C3)C4)CC2)cc1` the “activity change, negative = inhibition” value was 3%.
`COc1cccc(Cn2cc(/C=N/NC(=O)c3cc(O)cc(O)c3)c3ccccc32)c1` was tested, and the “activity change, negative = inhibition” value was 11.8%.
In the case of `CC(=O)N1c2ccc(S(=O)(=O)N3CCC(C(=O)N4CCN(c5ccccc5)CC4)CC3)cc2CC1C` (stereo not given), the “activity change, negative = inhibition” value is reported as -1.97%.
`CN(CC(=O)Nc1ccc(F)cc1)C(=O)c1ccc(-c2ccc(Cl)cc2)o1` was tested, and the “activity change, negative = inhibition” value was 8.57%.
In the case of `Cc1cc(=O)[nH]c(Nc2cccc(Br)c2)n1`, the “activity change, negative = inhibition” value is reported as -10%.

From PubChem BioAssay AID2675 (National Center for Advancing Translational Sciences (NCATS), 2010)
On the % scale 0 is the no-effect control and ±100 the full control effect; potency means the concentration at half of the fitted maximal effect.
